# Assay results from PubChem BioAssay.
# Results filed as inconclusive are left out. Calls of active or inactive are those of the source.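 The calls were made as follows, unless noted: active = normalized viability below 100% at a tested concentration; inactive = the rest.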 Bridge positions count the residues as written; N and C are the ends. Square brackets hold non-standard residues; d marks the D form. Peptide text beside a SMILES is read from it. * marks the point of attachment. X2 = CCC(C)C(N)C1=NC(C(=O)*)CS1; dOrn = NCCC[C@@H](N)C(=O)O
# Experiments:
# [1] = growth inhibition of DIPG glioma cells, dose response, cell-based, SU-DIPG-XIII, MIPE5.0, CellTiter-Glo, qHTS (AID 1347064; cut-off not given, nearly all actives have AC50 up to about 23 µM;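 as to AC50: cells exposed to compound for 48 hours before the viability read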); details: SU-DIPG-XIII viability, CellTiter-Glo ATP luminescence
# [2] = viability loss in pontine glioma line – cell-based, SU-DIPG-XXV, MIPE5.0, CellTiter-Glo, qHTS, dose response (AID 1347065; cut-off not given, nearly all actives have AC50 up to about 26 µM;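 also: cells exposed to compound for 48 hours before ATP readout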); details: CellTiter-Glo ATP luminescence
# [3] = SU-DIPG-XXV glioma cell viability, MIPE5.0 library, qHTS (AID 1347068; cut-off not given, nearly all actives have IC50 up to about 30 µM;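 as to IC50: cells exposed to compound for 48 hours before viability readout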)
# [4] = JHH-DIPG-1 glioma cell viability, MIPE5.0 library, CellTiter-Glo luminescence, qHTS (AID 1347067; cut-off not given, nearly all actives have AC50 up to about 26 µM;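 also: cells exposed to compound for 48 hours before readout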); details: JHH-DIPG-1 glioma viability, CellTiter-Glo ATP luminescence
# [5] = hESC survival regulators, cell-based (AID 493140; call rule not given here;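 also: cells exposed to compounds for four days before counting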); details: human embryonic stem cell survival screen; stronger effect = higher value
# [6] = liver-stage malaria parasite growth inhibition, primary screen, cell-based, HepG2, luciferase luminescence, HepG2 viability (AID 624349; in the data active = parasite load remaining mostly below about 12%, no sharp cut-off; inactive = mostly above about 10%;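 also: 100% = mean of DMSO negative control wells on the same plate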); details: P. berghei liver stage in HepG2, luciferase luminescence, concentration not given here; parasite load remaining: stronger effect = lower value; viability: measured here: HepG2 viability without parasites
# [7] = sensitizers of A549 cells to miR-34 induction, primary screen, imaging, A549 dox-inducible miR-34, nuclei and caspase counts (AID 1347080;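 active = compounds whose cell count with miR-34 switched on is under 0.7 times the count with it off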); details: A549 miR-34 inducible, Hoechst nuclei count, 48 h
# [8] = survival rescue of mitochondrial mutant cells in low glucose, primary screen, MELAS cybrids, Rieske KO mouse fibroblasts, CellTiter-Glo (AID 1508586;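 active = mean z-score across replicates of 1.96 or higher in either the MELAS or the Rieske mutant cell line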;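 also: z relative to plate mean and SD of compound and empty wells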)
# [9] = SU-DIPG-VI glioma cell viability, MIPE4.0 library, CellTiter-Glo luminescence, qHTS (AID 1347066; cut-off not given, nearly all actives have AC50 up to about 30 µM;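 also: cells exposed to compound for 48 hours before readout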); details: CellTiter-Glo ATP luminescence
# [10] = ovarian cancer cell viability with rucaparib, profiling panel, oncology-focused library, rucaparib conditional (AID 1508598); details: patient-derived ovarian cancer cells, CellTiter-Glo viability, 144 h, stronger effect = lower value
# [11] = stronger effect = lower value, cell number ratio, induced over uninduced
# [12] = measured here: relative caspase fold change +Dox/-Dox
# [13] = measured here: total cells with miR-34 induction, stronger effect = lower value
# [14] = measured here: total cells without miR-34 induction
# [15] = MELAS cybrid survival, CellTiter-Glo 48 h, stronger effect = higher value
# [16] = Rieske KO mouse fibroblast survival, CellTiter-Glo 72 h
smiles,measurement,setting,value
C=CCN(/C=C1\C(=O)O[C@@H](COC)[C@]2(C)C1=C(O)C(=O)C1=C2[C@@H](OC(C)=O)C[C@]2(C)C(=O)CC[C@H]12)CC=C,AC50,[1],16.6 µM (active)
same,AC50,[2],9.34 µM (active)
same,outcome,[3],inactive
C=C1[C@H](OC(=O)/C=C(\C)CC)C[C@@H](C(C)C)[C@@H]2[C@H]([C@@H](C)OC(C)=O)C(=O)C[C@@H]12,AC50,[1],18.6 µM (active)
same,AC50,[4],18.6 µM (active)
same,outcome,[3],inactive
C[C@H](Nc1ncnc2nc[nH]c12)c1cc2ccc(F)cc2nc1-c1ccccn1,outcome,[1],inactive
same,outcome,[4],inactive
same,outcome,[3],inactive
CCC(C)C(N)C1=NC(C(=O)N[C@@H](CC(C)C)C(=O)N[C@H](CCC(=O)O)C(=O)N[C@H](C(=O)N[C@H]2CCCCNC(=O)[C@H](CC(N)=O)NC(=O)[C@@H](CC(=O)O)NC(=O)[C@H](Cc3cnc[nH]3)NC(=O)[C@@H](Cc3ccccc3)NC(=O)[C@H]([C@@H](C)CC)NC(=O)[C@@H](CCCN)NC2=O)[C@@H](C)CC)CS1 (stereo not given in full) (X2-L[dE]IK[dOrn]I[dF]H[dD]N; lactam 4-C),survival,[5],9.33 (inactive)
same,parasite load remaining,[6],69.3% (inactive)
same,viability,[6],103%
same,outcome,[1],inactive
same,outcome,[2],inactive
same,outcome,[4],inactive
same,outcome,[3],inactive
same,fold change,[7]; [11],0.898 (inactive)
same,fold change,[7]; [12],1.36
same,cell count,[7]; [13],9810
same,cell count,[7]; [14],10900
same,z-score,[8]; [15],0.499 (inactive)
same,z-score,[8]; [16],-0.0886
O=C(Nc1ccc(F)c(C(F)(F)F)c1)Nc1nnc(-c2ccncc2)s1,outcome,[1],inactive
same,outcome,[9],inactive
same,outcome,[4],inactive
same,outcome,[3],inactive
FC(F)(F)c1ccc(CNc2ccc(Cc3c[nH]c4ncc(Cl)cc34)cn2)cn1,outcome,[1],inactive
same,outcome,[4],inactive
same,outcome,[3],inactive
CN(C)Cc1cccc(N=C(c2ccccc2)c2c(O)[nH]c3cc(C(=O)N(C)C)ccc23)c1,outcome,[1],inactive
same,outcome,[9],inactive
same,IC50,[3],18.6 µM (active)
same,fold change,[7]; [11],0.785 (inactive)
same,fold change,[7]; [12],1.01
same,cell count,[7]; [13],3180
same,cell count,[7]; [14],4050
same,z-score,[8]; [15],-0.347 (inactive)
same,z-score,[8]; [16],0.635
O=C(NNc1ccccc1)c1ccncc1,outcome,[1],inactive
same,outcome,[2],inactive
same,outcome,[3],inactive
same,fold change,[7]; [11],0.922 (inactive)
same,fold change,[7]; [12],0.452
same,cell count,[7]; [13],7960
same,cell count,[7]; [14],8630
same,z-score,[8]; [15],-0.433 (inactive)
same,z-score,[8]; [16],-1.65
Cc1c(Cl)cccc1S(=O)(=O)Nc1nc(CCN2CCOCC2=O)cs1,outcome,[1],inactive
same,outcome,[2],inactive
same,outcome,[3],inactive
COc1cccc(-c2ccc(NC(=O)C3=C(C(=O)O)CCC3)c(F)c2)c1,outcome,[1],inactive
same,outcome,[2],inactive
same,outcome,[3],inactive
Cc1ccc2nc(NC(=O)CSc3nc4c(c(=O)n3-c3ccccc3)SCC4)sc2c1,outcome,[1],inactive
same,outcome,[9],inactive
same,outcome,[4],inactive
same,outcome,[3],inactive
same,fold change,[7]; [11],1.08 (inactive)
same,fold change,[7]; [12],1.26
same,cell count,[7]; [13],7960
same,cell count,[7]; [14],7340
same,z-score,[8]; [15],-0.206 (inactive)
same,z-score,[8]; [16],-0.109
same,viability,"[10]; at 0.000305 µM, OCI-C5x cells, with rucaparib 10 µM, 100% = cells with rucaparib alone",116% (inactive)
same,viability,"[10]; at 0.000305 µM, OCI-C5x cells, without rucaparib",106% (inactive)
same,viability,"[10]; at 0.000305 µM, OCI-P5x cells, with rucaparib 20 µM, 100% = cells with rucaparib alone",106% (inactive)
same,viability,"[10]; at 0.000305 µM, OCI-P5x cells, without rucaparib",100% (inactive)
same,viability,"[10]; at 0.00122 µM, OCI-C5x cells, with rucaparib 10 µM, 100% = cells with rucaparib alone",113% (inactive)
same,viability,"[10]; at 0.00122 µM, OCI-C5x cells, without rucaparib",109% (inactive)
same,viability,"[10]; at 0.00122 µM, OCI-P5x cells, with rucaparib 20 µM, 100% = cells with rucaparib alone",102% (inactive)
same,viability,"[10]; at 0.00122 µM, OCI-P5x cells, without rucaparib",101% (inactive)
same,viability,"[10]; at 0.00488 µM, OCI-C5x cells, with rucaparib 10 µM, 100% = cells with rucaparib alone",113% (inactive)
same,viability,"[10]; at 0.00488 µM, OCI-C5x cells, without rucaparib",118% (inactive)
same,viability,"[10]; at 0.00488 µM, OCI-P5x cells, with rucaparib 20 µM, 100% = cells with rucaparib alone",107% (inactive)
same,viability,"[10]; at 0.00488 µM, OCI-P5x cells, without rucaparib",95.3% (active)
same,viability,"[10]; at 0.0195 µM, OCI-C5x cells, with rucaparib 10 µM, 100% = cells with rucaparib alone",116% (inactive)
same,viability,"[10]; at 0.0195 µM, OCI-C5x cells, without rucaparib",114% (inactive)
same,viability,"[10]; at 0.0195 µM, OCI-P5x cells, with rucaparib 20 µM, 100% = cells with rucaparib alone",105% (inactive)
same,viability,"[10]; at 0.0195 µM, OCI-P5x cells, without rucaparib",99.2% (active)
same,viability,"[10]; at 0.0781 µM, OCI-C5x cells, with rucaparib 10 µM, 100% = cells with rucaparib alone",112% (inactive)
same,viability,"[10]; at 0.0781 µM, OCI-C5x cells, without rucaparib",115% (inactive)
same,viability,"[10]; at 0.0781 µM, OCI-P5x cells, with rucaparib 20 µM, 100% = cells with rucaparib alone",101% (inactive)
same,viability,"[10]; at 0.0781 µM, OCI-P5x cells, without rucaparib",99.7% (active)
same,viability,"[10]; at 0.313 µM, OCI-C5x cells, with rucaparib 10 µM, 100% = cells with rucaparib alone",112% (inactive)
same,viability,"[10]; at 0.313 µM, OCI-C5x cells, without rucaparib",115% (inactive)
same,viability,"[10]; at 0.313 µM, OCI-P5x cells, with rucaparib 20 µM, 100% = cells with rucaparib alone",106% (inactive)
same,viability,"[10]; at 0.313 µM, OCI-P5x cells, without rucaparib",94.9% (active)
same,viability,"[10]; at 1.25 µM, OCI-C5x cells, with rucaparib 10 µM, 100% = cells with rucaparib alone",117% (inactive)
same,viability,"[10]; at 1.25 µM, OCI-C5x cells, without rucaparib",114% (inactive)
same,viability,"[10]; at 1.25 µM, OCI-P5x cells, with rucaparib 20 µM, 100% = cells with rucaparib alone",97.6% (active)
same,viability,"[10]; at 1.25 µM, OCI-P5x cells, without rucaparib",97.1% (active)
same,viability,"[10]; at 5 µM, OCI-C5x cells, with rucaparib 10 µM, 100% = cells with rucaparib alone",164% (inactive)
same,viability,"[10]; at 5 µM, OCI-C5x cells, without rucaparib",162% (inactive)
same,viability,"[10]; at 5 µM, OCI-P5x cells, with rucaparib 20 µM, 100% = cells with rucaparib alone",76.9% (active)
same,viability,"[10]; at 5 µM, OCI-P5x cells, without rucaparib",95.4% (active)
